Source: PubChem (National Center for Advancing Translational Sciences (NCATS))
The list is not random: actives were taken first. Their share in the collection is about 2.4%.
Pol iota inh: inhibitors of human DNA polymerase iota | Q9UNA4 | Pol iota fluorescent replication assay, 10 min | Potency, µM (titrated, usually from 115 µM), usual class: inhibitors | actives 1% (n = 390,000) | AID 588590
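Pol iota at 10 nM preincubated 15 min with compounds at room temperature; reaction started with fluorescent substrate, 50 nM final. Fluorescence read kinetically at 0 and 10 min; buffer-only wells as negative control.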
Pol kappa inh-1: DNA polymerase kappa (human) inhibition; actives 0.53% (n = 400,000); purified Pol kappa, fluorescent DNA synthesis assay, 10 min; Potency, µM (series often up to 107 µM), usual class: inhibitors; Q9UBT6
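50 nM final substrate added after 15 min RT preincubation of 10 nM Pol kappa with compound; fluorescence read at 0 and 10 min.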
PGK inhibitor: inhibitors of T. brucei phosphoglycerate kinase; PGK/GAPDH coupled, Kinase-Glo luminescence, 60 min; Potency, µM (titrated, usually from 57.5 µM), hits mostly inhibitors; actives 0.043% (n = 380,000); AID 602233; note: nearly all actives have a fitted effect of over 60% in size
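Recombinant glycosomal PGK reaction used 1,3-bisphosphoglycerate generated in-well by GAPDH (100nM final) in 100mM TEA pH 7.6, 5mM MgCl2, 0.01% Tween-20. After 60 minutes at room temperature, ATP was read by Kinase-Glo Plus luminescence end-point.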
Pol eta inh-1: inhibitors of human DNA polymerase eta. Q9Y253. actives 1.2% (n = 390,000). Potency, µM (doses to about 114 µM), hits mostly inhibitors. recombinant Pol eta, fluorescent DNA replication assay. AID 588591
Target sequence (Q9Y253 whole entry, looked up): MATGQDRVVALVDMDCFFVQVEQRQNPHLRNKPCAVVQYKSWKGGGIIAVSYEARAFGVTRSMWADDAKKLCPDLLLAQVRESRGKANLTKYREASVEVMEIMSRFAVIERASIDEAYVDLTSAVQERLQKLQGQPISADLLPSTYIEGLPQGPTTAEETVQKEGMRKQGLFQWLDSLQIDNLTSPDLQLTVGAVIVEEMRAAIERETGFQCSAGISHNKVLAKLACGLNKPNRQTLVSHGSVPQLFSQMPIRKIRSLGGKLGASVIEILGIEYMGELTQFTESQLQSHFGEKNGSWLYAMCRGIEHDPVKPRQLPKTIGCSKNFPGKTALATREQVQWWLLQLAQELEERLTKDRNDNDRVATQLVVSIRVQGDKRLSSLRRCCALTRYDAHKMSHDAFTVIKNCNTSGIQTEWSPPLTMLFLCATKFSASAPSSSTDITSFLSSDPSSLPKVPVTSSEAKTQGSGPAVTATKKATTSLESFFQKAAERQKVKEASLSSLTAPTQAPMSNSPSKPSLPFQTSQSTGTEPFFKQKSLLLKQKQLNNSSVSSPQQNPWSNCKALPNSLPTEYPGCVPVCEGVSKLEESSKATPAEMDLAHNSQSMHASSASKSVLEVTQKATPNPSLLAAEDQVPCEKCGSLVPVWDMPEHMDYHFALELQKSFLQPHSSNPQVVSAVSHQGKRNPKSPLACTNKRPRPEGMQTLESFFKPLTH
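Pol eta at 10 nM preincubated with compounds 15 min at room temperature; reaction started with fluorescent substrate (50 nM final) and read kinetically at 0 and 10 min.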
POLB inh: blocks human DNA polymerase beta activity | actives 1.3% (n = 340,000) | Potency, µM (highest dose often 114 µM), actives largely listed as inhibitors | Pol beta primer extension/strand displacement, fluorescence kinetic | P06746
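Values derive from four-parameter Hill fits of normalized kinetic data: reads at 0 and 10 min following addition of 50 nM substrate to 10 nM Pol beta preincubated 15 min with compound.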
FEN1 inh-1: inhibitors of human flap endonuclease 1; actives 0.35% (n = 390,000); Recombinant FEN1 flap cleavage, fluorescence, 15 min; Potency, µM (series often up to 114 µM), most hits filed as inhibitors; AID 588795; note: nearly all actives have a fitted effect of over 65% in size
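In this screen, 50 nM flap DNA substrate was added to 10 nM FEN1 pretreated with compound for 15 min at room temperature; cleavage was followed with reads at 0 and 15 min, and Hill fitting gave concentration–response parameters.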
PGK validate: validation of Trypanosoma brucei phosphoglycerate kinase inhibitors | TbPGK coupled GAPDH assay, Kinase-Glo luminescence | shares compounds with Pol kappa inh-1 | actives 79% (n = 500) | Potency, µM (doses to about 57.5 µM), most hits filed as inhibitors; note: nearly all actives have a fitted effect of over 65% in size
POLI cherry-pick: Human Pol iota inhibitor confirmatory assay | shares compounds with Pol kappa inh-1 | actives 77% (n = 1,500) | Potency, µM, most hits filed as inhibitors | Pol iota primer extension, TAMRA/BHQ fluorescence | AID 720496
Pol kappa inh-2: confirmation of human DNA polymerase kappa inhibitors; shares compounds with Pol eta inh-1; purified Pol-kappa, fluorescent strand-displacement substrate; Potency, µM, hits mostly inhibitors; actives 76% (n = 920)
Pol eta inh-2: Pol eta (human) inhibition, cherry-pick confirmation; shares compounds with Pol eta inh-1; Pol eta primer extension, TAMRA/BHQ fluorescence, 10 min; Potency, µM, usual class: inhibitors; actives 64% (n = 2,600)
FEN1 inh-2: confirmation of human FEN1 inhibitors; shares compounds with FEN1 inh-1; FEN1 flap cleavage, TAMRA/BHQ2 fluorogenic DNA substrate; Potency, µM, hits mostly inhibitors; actives 79% (n = 880); AID 720498; note: nearly all actives have a fitted effect of over 60% in size
A number is an active result; 0 = inactive; ? = inconclusive; - = not tested or not shown. Calls come from the whole dose curve; as a rule, active = well fitted curve in the direction sought with a large enough effect; inconclusive = small, poorly fitted or top-dose-only effect, or another doubt; inactive = no such curve, though single readings can be large; an effect the other way counts as inactive or inconclusive.

SMILES	Pol iota inh	Pol kappa inh-1	PGK inhibitor	Pol eta inh-1	POLB inh	FEN1 inh-1	POLI cherry-pick	Pol eta inh-2	others
CCC(Sc1nc2ccsc2c(=O)n1Cc1ccc(C(=O)O)cc1)C(=O)Nc1cc(Cl)ccc1C (stereo unspecified)	-	-	?	?	-	-	67	-	Pol kappa inh-2=67
O=C(N/N=C/c1ccc(OCC(=O)N2CCCCC2)cc1)c1ccccc1O	0	0	0	0	0	0	-	-
N=C1/C(=C/c2ccc(-c3cccc(C(=O)O)c3)o2)C(=O)N=C2SC(CC(=O)N3CCOCC3)=NN12	3.5µM	?	?	3.5µM	?	35µM	17	4.8	FEN1 inh-2=67
CCC(C)NC(=O)c1ccc(Cn2c(=O)c3cccn3c3cccnc32)cc1 (stereo unspecified)	0	0	0	0	0	0	-	-
COc1cc(/C=C/C=C2/CC/C(=C/C=C/c3ccc(O)c(OC)c3)C2=O)ccc1O	3.5µM	14µM	?	5µM	-	40µM	21	15	FEN1 inh-2=43
CCN(CC)/[N+]([O-])=N/Oc1cc(O/N=[N+](\[O-])N(C)C)c([N+](=O)[O-])cc1[N+](=O)[O-]	?	0	-	-	-	?	-	-
c1ccc2cnccc2c1	0	0	-	-	-	0	-	-
COCCn1cnc2c(c1=O)c1nc3ccccc3nc1n2/N=C/c1ccco1	0	0	0	0	0	0	-	-
Cc1cc(C)cc(N2CCCn3c2nc2c3c(=O)n(CCN3CCOCC3)c(=O)n2C)c1	0	0	0	0	0	0	-	-
CCCCCCCCCCCCCCCCCCNc1ccn(C2OC(COP(=O)(O)OCC3OC(n4cc(F)c(=O)[nH]c4=O)CC3O)C(O)C2O)c(=O)n1 (stereo unspecified)	18µM	45µM	?	14µM	-	?	42	43	Pol kappa inh-2=27
CCC(CC)c1nnc(NC(=O)COc2ccc3c(C)cc(=O)oc3c2)s1	0	0	0	0	0	0	-	-
O=S(=O)(O)O	-	0	-	-	-	-	-	-
Cc1ccc2nc3sc(C(=O)NCc4ccco4)c(N)c3cc2c1	0	0	0	?	?	0	-	-
CCOc1cccc(C2C=C(c3ccc4c(c3)OCO4)NC(c3cccc(Br)c3)N2)c1O (stereo unspecified)	0	0	-	-	-	0	-	-
CN1/C(=C\C=C2/SC(=S)N(CC(=O)O)C2=O)C(C)(C)c2ccccc21	-	?	0	45µM	40µM	?	38	34	Pol kappa inh-2=34;FEN1 inh-2=85
COCCCNc1c2c3c(cccc3[nH]c1=O)C(=O)c1ccccc1-2	?	?	0	?	25µM	79µM	?	?	Pol kappa inh-2=?;FEN1 inh-2=60
O=[N+]([O-])c1ccc(-c2cc3ccccc3[nH]2)cc1	0	0	-	-	-	0	-	-
COc1ccc2sc(/C=C/c3ccccc3O)[n+](C)c2c1	18µM	0	0	50µM	18µM	40µM	67	34	Pol kappa inh-2=67;FEN1 inh-2=85
N#C/C(=C\c1cc(O)c(O)c(O)c1)C(N)=O	?	0	-	0	?	?	19	67	FEN1 inh-2=13
C=CCc1cccc2cc(C(=O)Nc3ccc(S(=O)(=O)Nc4nnc(CC)s4)cc3)c(=O)oc12	8.9µM	0	?	10µM	0	40µM	?	30	Pol kappa inh-2=38;FEN1 inh-2=85
O=C(O)C1=NN(c2cc(Cl)c(S(=O)(=O)O)cc2Cl)C(=O)C1	1.6µM	79µM	?	22µM	-	?	-	?	PGK validate=9.2µM;Pol kappa inh-2=15
